Experimental data as given in PubChem BioAssay (NCI).
This is part of a sample that, as a whole, favours compounds with a hit. Of some 83,000 tested, about 20% had one in any assay.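 Values shown are percent growth following 48 h exposure of cells in 96-well plates to a single concentration of compound; below 10 was considered active.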 Values without a mark were called inactive. Activity calls are given as the source filed them.

Test system: HL-60(TB) leukemia
Test: NCI-60 one-dose screen, 48 h (100 = growth as untreated, 0 = no growth, -100 = all killed)
Details: 10 µM unless noted

Row | SMILES | growth
1 | COC1=C[C@@]23CCC(=O)N2CCc2cc4c(cc2[C@H]3[C@H]1OC(=O)C(C)(C)O)OCO4 | 87%
2 | COc1ccc2oc(=O)c(C3(C)NC(=O)c4c(/C=C/C(=O)OC(C)(C)C)cccc4N3)cc2c1 (stereo not drawn) | -5.42% (active)
3 | COc1ccc(-c2nc3ccccc3n2CC(=O)N=Nc2c(O)[nH]c3ccc(Br)cc23)cc1 | 45.2%
4 | Nc1nc(-c2ccccc2)cc(-c2cc3ccccc3nc2Cl)n1 | 51.6%
5 | Cn1cc(-c2cc3nc(-c4cn(C)c5ncc(Br)cc45)cc(N)n3n2)c2cc(F)ccc21 | 1.38% (active)
6 | O=C(COc1ccc(NC(=O)Nc2ccc(Cl)cc2)cc1)N/N=C/c1ccccc1 | 45.8%
7 | CCCn1cc(-c2nc(Nc3ccc(C(=O)NCCCCNc4cccc5c4C(=O)N(C4CCC(=O)NC4=O)C5=O)cc3)nc3[nH]ccc23)cn1 (stereo not drawn) | -36.9% (active)
8 | Cc1ccc(-c2nc(Nc3ccccc3C(=O)O)c3ccccc3n2)cc1 | 17.8%
9 | CN1CCO/C1=C(/NC(=O)c1ccc(Cl)cc1)[P+](c1ccccc1)(c1ccccc1)c1ccccc1 | 54.7%
10 | COc1cc2oc(-c3cccc(C(=O)Nc4ccc(Cl)cc4)c3)cc(=O)c2c(OCCNC(=O)[C@@H](N)CCC(=O)O)c1OC | 81.6%
11 | COc1ccc(-c2nc3cc(C)ccc3n2CC(=O)N=Nc2c(O)[nH]c3ccc(Cl)cc23)cc1 | 41.1%
12 | O=C(CCN1C(=O)/C(=C/c2ccc(F)cc2)SC1=S)N1CCOCC1 | 86.4%
13 | COC(=O)/C=C/c1cccc2c1C(=O)NC(C)(c1cc3cc4ccccc4cc3oc1=O)N2 (stereo not drawn) | 54.7%
14 | Cn1cc(-c2nnc(N)nc2-c2c[nH]c3ccc(F)cc23)c2cccnc21 | 10.2%
15 | CO[C@@H]1CSSC1Cn1nc(-c2ccc(Oc3ccccc3)cc2)c2c(N)ncnc21 (stereo partly drawn) | 13.3%
16 | O=C(Nc1ccc(F)c(Cl)c1)c1cc(-c2ccc(F)cc2F)ccc1O | -41.3% (active)
17 | COc1ccc(-c2ccc(SCC(=O)NCCc3ccc(S(N)(=O)=O)cc3)nn2)cc1 | 60.5%
18 | N#CC1=C(c2cccs2)Nc2c(c(-c3ccccc3)nn2-c2ccccc2)C12C(=O)Nc1ccc(Cl)cc12 (stereo not drawn) | -4.48% (active)
19 | Nc1cc2ccccc2c(=O)n1NC(=O)c1ccc(I)cc1 | 77%
20 | CC1(c2cc3cc(Br)ccc3oc2=O)NC(=O)c2c(/C=C/C(=O)OC3CC4CCC3(C)C4(C)C)cccc2N1 (stereo not drawn) | 48.9%
21 | C#CCOc1cc(N(CC)CC)ccc1C(C(=O)NC(C)(C)C)N(C(=O)C1CCc2cc(F)ccc2O1)c1cc(C)cc(C)c1 (stereo not drawn) | 7.34% (active)
22 | CCOC(=O)C(N=Nc1ccc(S(=O)(=O)N=C(N)N)cc1)C(C)=O (stereo not drawn) | 96.4%
23 | CCCCn1c(O)c(N=Nc2nc(-c3cc4ccccc4oc3=O)cs2)c2cc(Br)ccc21 | 101%
24 | COc1ccc2cc([C@H](C)C(=O)N/N=C/c3ccc(Br)cc3)ccc2c1 | 91.3%
25 | CC1(C)CC[C@]2(C(=O)O)CC[C@]3(C)C(=CCC4[C@@]5(C)C[C@@H](O)[C@@H]6OC(c7ccccc7Br)OC[C@@]6(C)C5CC[C@]43C)C2C1 (stereo partly drawn) | 4.07% (active)
26 | COc1cc(/C=C/C(=O)c2cnn(-c3cc(=O)[nH]c4ccc(Cl)cc34)c2C)cc(OC)c1OC | -23.1% (active)
27 | O=C(COc1ccc(NC(=O)Nc2ccc(Cl)c(Cl)c2)cc1)N=Nc1c(O)[nH]c2ccccc12 | 40.1%
28 | O=C(CSc1nc2ccccc2c(=O)[nH]1)Nc1ccccc1C(=O)O | 103%
